# Laboratory results taken from PubChem BioAssay (NCI).
# Where “and” joins values, the source holds several entries; their conditions need not be identical. Equal entries are not always repeated. The panel holds about 79,000 compounds, 15% with a hit somewhere; the sample as a whole holds those more often. Unmarked numbers belong to inactive results. Calls of active or inactive are those of the source. No stated cut-off is given here; in the data, active means growth inhibition above about 70%; inactive means the rest.
# Tests used:
# [1] = NCI Yeast Anticancer Drug Screen. Data for the rad50 strain (AID 155);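 further: 0% = growth of vehicle-only cultures of the same strain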; details: S. cerevisiae rad50 strain growth inhibition, stronger effect = higher value; at 50.0 µM unless noted
# Method in brief: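 Relative growth inhibition (compound vs vehicle) was measured in yeast with a defined repair-gene alteration.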
# [2] = NCI Yeast Anticancer Drug Screen. Data for the mec2-1 strain (AID 157); details: S. cerevisiae mec2-1 strain, stronger effect = higher value; at 50.0 µM unless noted
# Method in brief: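 Using mec2-1 yeast: add compound, measure growth, express inhibition versus vehicle-treated cultures.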
# [3] = NCI Yeast Anticancer Drug Screen. Data for the sgs1 mgt1 strain (AID 161);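 further: 0% = growth of cultures given vehicle only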; details: S. cerevisiae sgs1 mgt1 strain, stronger effect = higher value; at 50.0 µM unless noted
# Method in brief: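 Growth of a repair-deficient yeast mutant was monitored after compound treatment and expressed as inhibition relative to vehicle-treated cultures.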
# [4] = NCI Yeast Anticancer Drug Screen. Data for the cln2 rad14 strain (AID 165);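 further: 0% = growth equal to vehicle treated cultures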; details: S. cerevisiae cln2 rad14 strain, stronger effect = higher value; at 50.0 µM unless noted
# Method in brief: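 Yeast strain cln2 rad14, bearing defects in cell cycle control and DNA repair, serves as the test system; values reflect growth inhibition compared with vehicle.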
# [5] = NCI Yeast Anticancer Drug Screen. Data for the bub3 strain (AID 167); details: S. cerevisiae bub3 mutant strain, stronger effect = higher value; at 50.0 µM unless noted
# Method in brief: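 Screening used yeast with an engineered genetic alteration affecting cell cycle control. Compound-exposed cultures were compared with vehicle cultures, and reduced growth was taken as inhibition.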
# [6] = NCI Yeast Anticancer Drug Screen. Data for the mlh1 rad18 strain (AID 175); details: S. cerevisiae mlh1 rad18 strain growth inhibition, stronger effect = higher value; at 50.0 µM unless noted
# Method in brief: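 Steps: expose repair-defective yeast to compound; measure growth; express inhibition against vehicle-treated controls.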
Compound,growth inhibition [1],growth inhibition [2],growth inhibition [3],growth inhibition [4],growth inhibition [5],growth inhibition [6]
COC(=O)NCC1OCC2OC(C)(C)OC12 (stereo not given),14.8%,3.25%,-10.9%,-62.5%,14.8%,9.35%
CCOC(=O)C(C)(c1[nH]c2ccccc2c1C)c1[nH]c2ccccc2c1C,-0.55%,-6.2%,-14.2%,-1.4%,-14.6%,-5.7%
C=CCOC(=O)NC(CC(C)C)C(=O)NCC(N)=O (stereo not given),-10.4%,1.9%,-4.3%,-10.9%,-45.5%,-28%
O=[N+]([O-])c1ccc(/C=C(/c2ccc([N+](=O)[O-])o2)S(=O)(=O)c2ccccc2)cc1,64.8%,13.8%,76.8% (active),43%,-1.25%,60.5%
O.O.O=S(=O)(O)C(F)(F)F.[NH2-].[NH2-].[NH2-].[NH2-].[Ru+3],-17.8%,1.8%,-27%,-16.9%,-27.4%,-11.6%
COC(=O)C(=O)C(C(=O)C(=O)Nc1cccc(C(C)=O)c1)c1nc2ccccc2[nH]c1=O (stereo not given),2.7%,-9.45%,2.15%,14.2%,-18.9%,3.5%
C=CCOc1cc2c(cc1C(CC)c1ccc(OCc3ccccc3)cc1)OCO2 (stereo not given),31.9%,5.2%,-2.85%,13.9%,0.9%,-10.2%
C=C(CC(O)(C(F)(F)F)C(F)(F)F)CC(O)(C(F)(F)F)C(F)(F)F,64.8%,94.5% (active),63.9%,65.6%,95% (active),95% (active)
NNC(=O)Oc1cccc2ccccc12,22.1%,19.3%,9.9%,-4.4%,36.4%,42.5%
CN(C)c1ccc(C(=O)Cc2ccc3ccccc3n2)cc1,98.7% (active),99.2% (active),99.1% (active),98.2% (active),98.9% (active),98.9% (active)
CCC1(CC)C(=O)NN(C(=O)c2ccc(Cl)cc2)C1=O,-4.9%,-22.9%,28.4%,7.15%,-5.6%,-37.5%
CCN(CC)C(=S)Oc1ccc(OC(=S)N(CC)CC)cc1,30.6%,7.1%,-0.95%,-6.75%,-2.85%,-7.35%
CCN1CCNC(c2ccccc2)C1(C)C (stereo not given),-2.35%,-5.45%,-10%,-15.7%,-5.95%,3.4%
Cc1cc(C)c(F)c(C)c1F,-7.95%,-4.6%,-5.45%,-15.8%,5.9%,-2.3%
CCCCCCCCC1OC1CCCCCCCCOCC(O)CO (stereo not given),18.9%,-9.95%,-1.9%,-1.2%,-0.6%,-1.6%
CC(=Nc1cccc(Cl)c1)c1ccncc1,-44%,-10.2%,-24.6%,-21.2%,-6.05%,-10.8%
Cc1ccc(C)c(NC(=O)NC(C)(C)C)c1,-0.2%,-22.4%,-2.7%,-55.1%,-5.65%,-4.5%
CC(C)(C)[Si](C)(C)OCC1OC(n2cnc3c(=O)[nH]cnc32)CC1O (stereo not given),0.35%,6.2%,3.2%,8%,44%,-7.85%
CC(C)c1cc(C(C)C)c(S(=O)(=O)N/N=C2\C=CCC(C)(C)C2)c(C(C)C)c1,41.1%,5.05%,24.1%,-47.4%,-4.7%,18.9%
Nc1nc(-c2ccc(Cl)cc2)cc(-c2cc(-c3ccc(Cl)cc3)nc(N)n2)n1,6.7%,-12.9%,-8.15%,-16%,-11.2%,25.4%

Compound,growth inhibition [1],growth inhibition [2],growth inhibition [3],growth inhibition [4],growth inhibition [5],growth inhibition [6]
O=C(Nc1ccccc1)C12CCC(CC1Br)C2 (stereo not given),4.95%,-9.25%,-9.7%,7.6%,1.75%,14.2%
Cc1nc2c(c(=O)[nH]1)C(c1ccccc1)C(C)(C)O2 (stereo not given),3.6%,-23.3%,-3.6%,-4.5%,6.15%,6.85%
CC1CC(C)NC(=S)N1 (stereo not given),-16.6%,-3.9%,-9.85%,16.7%,3.25%,-5.95%
CCOC(=O)CC(C#N)(C#N)CC(=O)OCC,4.15%,21.3%,5.85%,-0.1%,26.8%,-0.55%
CNc1ccccc1C(=O)NCCCN,-10.3%,-25.6%,5%,2.75%,18.8%,0.45%
O=c1[nH]c2ccc(O)cc2o1,33.2%,17.8%,27.6%,-10.1%,12.9%,22.2%
O=C(NC(CSC(c1ccccc1)(c1ccccc1)c1ccccc1)C(=O)O)OC(c1ccccc1)c1ccccc1 (stereo not given),91.5% (active),95.6% (active),96.5% (active),89% (active),89.5% (active),96.5% (active)
CC(C)NS(=O)(=O)OCC(O)(CC(Cl)(Cl)Cl)c1ccccc1 (stereo not given),23.8%,4.2%,16.9%,21.9%,11.7%,38.7%
CCSC(SCC)=C1C(=O)N(c2ccccc2)N=C1C,-6.75%,-18.8%,-4.1%,16.2%,8.6%,2.85%
CCOC(=O)c1[nH]c(C)c(C#N)c1C,-34.4%,-26.6%,-12.7%,-34.6%,-20.8%,-19.1%
c1ccc2c(c1)ncn2Sn1cnc2ccccc21,1.8% and 2.7%,16.9% and -0.1%,3.8% and -3.35%,-12.4% and 15.5%,2.95% and 11.1%,6.9% and 20.9%
O=C(O)C1C2OC3C(OC(=O)C31)C2Br (stereo not given),-9.6% and 3.1%,6.75% and -15.9%,-8.9% and 2.25%,6.4% and -34.2%,-2.35% and 1.3%,-4.65% and 25.3%
CC(=O)Nc1c(C)cc([N+](=O)[O-])c2ccccc12,-0.7%,-2.45%,-14.9%,-9.45%,8.05%,-13.3%
CC(=O)OC(OC(C)=O)c1ccccc1,24.2%,12.2%,-3.4%,16%,5%,11.7%
CCCCCCCCCCCCCCCCCCS(=O)(=O)CC(O)CO (stereo not given),-4.45%,5.2%,-1.4%,2.4%,-11%,12.4%
C=CCNc1nc(Cl)nc2c1cnn2C,13.3%,-3%,-2.95%,-21.3%,8.55%,-5.15%
OC(c1ccc(Cl)cc1)c1ccccn1 (stereo not given),1.7%,-9%,-7.3%,-17%,-18.9%,-8.75%
Nn1c(N=Nc2c(O)[nH]c3ccccc23)n[nH]c1=S,45.9%,5.5%,57%,15.9%,6.35%,23.9%
Nc1cc(N)c(N)cc1N,-30.1% and -6.2%,16.8% and -29.1%,13% and -4.9%,-1.7% and 21.8%,41.7% and -13.9%,15% and 8.75%
[S-]c1n[n+](-c2ccccc2)cs1,2.95%,2.1%,0.15%,-5.25%,-23%,3.1%
